Measurements: PubChem BioAssay (EPA / NIEHS)
Where “and” joins values, the source holds several entries; their conditions need not be identical. Equal values may be shown once. Results filed as inconclusive are left out. Where a structure was tested more than once in an assay, its records may differ in their call. Calls of active or inactive are those of the source. How the source made its calls, unless noted: active means hit-call score of the fitted dose curve at least 0.9, where 1 is the maximum; inactive means score below 0.9.

How the values were obtained:
[1] = CCTE_Mundy_HCI_hNP1_Casp3_7: CCTE's Caspase-Glo 3/7 Assay in human neuroprogenitor cells for Apoptosis, Mundy Lab (AID 2284240)
Summary of the method: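 Apoptosis is scored by activated caspase-3/7 luminescence in WA09-derived neural progenitor cells, measured 26.5 h after chemical dosing. Values represent gain of signal relative to DMSO vehicle.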

[2] = read-out: Interleukin 17F (IL17F), IL17F (gene 112744); assay: BSK_BT_xIL17F: BioMAP Diversity Plus: BT Assay for Interleukin 17F (IL17F) Biomarker Activity (AID 2284243); details: primary human B cells with PBMC
Summary of the method: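 Measures secreted IL-17F from a human B cell plus PBMC co-culture at 24 h post-dose by Luminex xMAP, with DMSO defining baseline activity.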

[3] = read-out: Actin alpha 1 (ACTA1), ACTA1 (gene 58); assay: BSK_MyoF_ACTA1: BioMAP Diversity Plus: MyoF Assay for Actin alpha 1 (ACTA1) Biomarker Activity (AID 2284244); details: primary human lung fibroblasts
Summary of the method: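 Human lung fibroblast (MyoF system) cultures dosed with test chemical; alpha-SMA measured by ELISA 24 h after dosing, normalized to DMSO control. Cytotoxicity tracked in parallel cultures by SRB total-protein staining.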

[4] = read-out: Interleukin 2 (IL2), IL2 (gene 3558); assay: BSK_BT_xIL2: BioMAP Diversity Plus: BT Assay for Interleukin 2 (IL2) Biomarker Activity (AID 2284245); details: primary human B cells with PBMC
Summary of the method: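 Human B cell plus PBMC co-culture, 24 h after chemical dosing; secreted IL-2 quantified by Luminex xMAP multiplex, fitted for signal gain against DMSO baseline.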

[5] = read-out: Basic fibroblast growth factor (bFGF), FGF2 (gene 2247); assay: BSK_MyoF_bFGF: BioMAP Diversity Plus: MyoF Assay for Basic fibroblast growth factor (bFGF) Biomarker Activity (AID 2284246); details: primary human lung fibroblasts
Summary of the method: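 Human lung fibroblast cultures were dosed and measured 24 h later in 96-well format. bFGF biomarker levels quantified by ELISA, with activity fitted in the positive direction against DMSO.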

[6] = read-out: Collagen IV, COL4A1 (gene 1282); assay: BSK_MyoF_CollagenIV: BioMAP Diversity Plus: MyoF Assay for Collagen IV Biomarker Activity (AID 2284247); details: primary human lung fibroblasts
Summary of the method: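 Primary human lung fibroblasts (MyoF system) dosed 24 h; Collagen IV measured by ELISA. Activity fitted in positive direction against DMSO; cytotoxicity tracked by SRB total-protein staining in parallel cultures.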

[7] = read-out: Plasminogen activator inhibitor-1 (PAI1), SERPINE1 (gene 5054); assay: BSK_MyoF_PAI1: BioMAP Diversity Plus: MyoF Assay for Plasminogen activator inhibitor-1 (PAI1) Biomarker Activity (AID 2284256); details: primary human lung fibroblasts
Summary of the method: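 Activity reflects increased PAI-1, determined by ELISA and compared with DMSO, in human lung fibroblasts treated for 24 h.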

Decorin, DCN (gene 1634) = assay: BSK_MyoF_Decorin: BioMAP Diversity Plus: MyoF Assay for Decorin Biomarker Activity (AID 2284265); details: primary human lung fibroblasts
Summary of the method: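 Lung fibroblast cultures, 24 h chemical exposure. Decorin by ELISA, positive fitting direction, DMSO baseline.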

[8] = read-out: Matrix Metallopeptidase 1 (MMP1), MMP1 (gene 4312); assay: BSK_MyoF_MMP1: BioMAP Diversity Plus: MyoF Assay for Matrix Metallopeptidase 1 (MMP1) Biomarker Activity (AID 2284268); details: primary human lung fibroblasts
Summary of the method: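 MMP1 measured by ELISA 24 h after dosing primary human lung fibroblasts; cytotoxicity checked in parallel cultures by sulforhodamine B total-protein staining read at 560 nm.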

[9] = read-out: TIMP metallopeptidase inhibitor 1 (TIMP1), TIMP1 (gene 7076); assay: BSK_MyoF_TIMP1: BioMAP Diversity Plus: MyoF Assay for TIMP metallopeptidase inhibitor 1 (TIMP1) Biomarker Activity (AID 2284269); details: primary human lung fibroblasts
Summary of the method: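 Fibroblasts from human lung are dosed with chemical, cultured 24 h, and assayed for TIMP-1 by ELISA. Increases over the DMSO baseline are scored, with SRB total-protein staining run in parallel for cytotoxicity.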

[10] = read-out: Interleukin-8 (IL8), CXCL8 (gene 3576); assay: BSK_MyoF_IL8: BioMAP Diversity Plus: MyoF Assay for Interleukin-8 (IL8) Biomarker Activity (AID 2284261); details: primary human lung fibroblasts
Summary of the method: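 In this multiplexed primary-cell system, fibroblasts from human lung are treated with chemicals, and IL-8 is detected by ELISA at 24 h, with DMSO serving as the negative reference.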

[11] = BSK_MyoF_SRB: Viability Assessment in the BioMAP Diversity Plus: MyoF Assay (AID 2284267); details: primary human lung fibroblasts;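 further: total protein by SRB absorbance in parallel cultures as cytotoxicity measure; cells assessed 24 h after compound addition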
Summary of the method: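 Human lung fibroblasts, 24 h after chemical dosing; total protein measured by 0.1% sulforhodamine B staining after 10% TCA fixation, read at 560 nm, fitted relative to DMSO baseline.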

[12] = read-out: Monokine induced gamma interferon (MIG), CXCL9 (gene 4283); assay: BSK_KF3CT_MIG: BioMAP Diversity Plus: KF3CT Assay for Monokine induced gamma interferon (MIG) Biomarker Activity (AID 2284248); details: primary human keratinocytes with fibroblasts
Summary of the method: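 The assay uses a co-culture of human keratinocytes and foreskin fibroblasts. Measurement occurs 24 hours after dosing, with MIG detected by ELISA and the DMSO control as baseline.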

[13] = read-out: Collagen I, COL1A1 (gene 1277); assay: BSK_hDFCGF_CollagenI: BioMAP Diversity Plus: hDFCGF Assay for Collagen I Biomarker Activity (AID 2284250); details: primary human foreskin fibroblasts
Summary of the method: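 Primary human foreskin fibroblasts exposed to chemical for 24 h; Collagen I levels measured by ELISA. Cytotoxicity checked by SRB total-protein staining in parallel cultures.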

[14] = read-out: Interferon-inducible T-cell alpha chemoattractant (ITAC), CXCL11 (gene 6373); assay: BSK_hDFCGF_ITAC: BioMAP Diversity Plus: hDFCGF Assay for Interferon-inducible T-cell alpha chemoattractant (ITAC) Biomarker Activity (AID 2284251); details: primary human foreskin fibroblasts
Summary of the method: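 Fibroblasts (human foreskin, primary) are treated with chemical, cultured 24 h, then assayed for I-TAC by ELISA. Overt toxicity is checked in parallel cultures by sulforhodamine B staining of total protein at the same time point.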

[15] = read-out: Plasminogen activator inhibitor-1 (PAI1), SERPINE1 (gene 5054); assay: BSK_KF3CT_PAI1: BioMAP Diversity Plus: KF3CT Assay for Plasminogen activator inhibitor-1 (PAI1) Biomarker Activity (AID 2284252); details: primary human keratinocytes with fibroblasts
Summary of the method: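 Human keratinocyte/foreskin fibroblast co-culture dosed for 24 h; PAI-1 measured by ELISA, fitted in positive direction against DMSO baseline. Parallel SRB total-protein staining (0.1% SRB, 560 nm) assesses overt cytotoxicity.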

[16] = read-out: Interleukin-8 (IL8), CXCL8 (gene 3576); assay: BSK_KF3CT_IL8: BioMAP Diversity Plus: KF3CT Assay for Interleukin-8 (IL8) Biomarker Activity (AID 2284254); details: primary human keratinocytes with fibroblasts
Summary of the method: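 ELISA detection of IL-8 from a human skin co-culture, keratinocytes with foreskin fibroblasts, at 24 h following chemical exposure, with gain of signal scored against DMSO controls.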

[17] = read-out: Intercellular Adhesion Molecule 1 (ICAM1), ICAM1 (gene 3383); assay: BSK_BE3C_ICAM1: BioMAP Diversity Plus: BE3C Assay for Intercellular Adhesion Molecule 1 (ICAM1) Biomarker Activity (AID 2284278); details: primary human bronchial epithelial cells;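 further: cell-surface ICAM-1 protein level quantified by ELISA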
Summary of the method: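 Primary human bronchial epithelial cells in BE3C system, 24 h after chemical dosing; cell-surface ICAM-1 measured by ELISA relative to DMSO. Parallel SRB staining (0.1% SRB after 10% TCA fixation, read at 560 nm) assessed cytotoxicity.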

[18] = CCTE_Mundy_HCI_hNP1_CellTiter: CCTE's Cell Titer-Glo 2 Assay in human neuroprogenitor cells for Viability, Mundy Lab (AID 2284241; active means hit-call score of the fitted dose curve at least 0.9, where 1 is the maximum;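 on AC50: a hit is a drop in ATP luminescence versus DMSO meaning reduced viability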)
Summary of the method: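 Human neural progenitor cells (hNP1, WA09-derived) were plated on poly-L-ornithine/laminin and grown 40 to 44 hours at 37 °C, 5% CO2 before chemical addition. Twenty-four hours later, ATP was measured by CellTiter-Glo luminescence; loss of signal versus DMSO indicates reduced viability.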

[19] = CCTE_Mundy_HCI_Cortical_Synap_Neur_Matur_NeuronCount: CCTE's Synaptogenesis and Neurite Maturation Assay in rat cortical cells for Neuron Count, Mundy Lab (AID 2284242; active means hit-call score of the fitted dose curve at least 0.9, where 1 is the maximum)
Summary of the method: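 Rat primary cortical cells, AraC added at DIV 5, dosed with media change from DIV 7 to DIV 12. Fixed, Hoechst-stained and immunolabelled for MAP2 and synaptophysin; neuron number counted by high-content imaging, loss fitted versus DMSO.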

Measured: AC50

CC1(C)S[C@@H]2[C@H](NC(=O)COc3ccccc3)C(=O)N2[C@H]1C(=O)O
inactive: [1]

COCc1c(C(C)C)nc(C(C)C)c(/C=C/[C@@H](O)C[C@@H](O)CC(=O)O)c1-c1ccc(F)cc1
active: [2] 0.57 µM | [3] 0.0484 µM | [4] 0.58 µM | [7] 0.15 µM | [8] 0.0515 µM
inactive: [5] | [6] | Decorin, DCN (gene 1634) | [9]

c1ccc2c(c1)ccc1cc3c(ccc4ccccc43)cc12
inactive: [2] | [3] | [4] | [5] | [6] | [7] | [10] | Decorin, DCN (gene 1634) | [11] | [8] | [9]
active: [4] 0.0436 µM

CO[Si](OC)(OC)c1ccccc1
inactive: [12] | [13] | [14] | [15] | [16] | [17]

C=CCOCC(O)CCl (configuration not stated)
inactive: [2] | [3] | [4] | [5] | [6] | [7] | [10] | Decorin, DCN (gene 1634) | [11] | [8] | [9]

CCCCC/C=C\C/C=C\CCCCCCCC(=O)OC
active: [2] 25.2 µM | [3] 29.4 µM | [4] 28.9 µM | [8] 31.2 µM
inactive: [5] | [6] | [7] | [10] | Decorin, DCN (gene 1634) | [11] | [9]

O=C(Cl)c1cc(C(=O)Cl)cc(C(=O)Cl)c1
inactive: Decorin, DCN (gene 1634)
active: [2] 29.5 µM | [3] 35.1 µM | [4] 29.7 µM | [5] 36.9 µM | [6] 30 µM | [7] 39.1 µM | [11] 34.7 µM | [8] 31.9 µM | [9] 31.2 µM

CCO[Si](CCCN=C=O)(OCC)OCC
inactive: [2] | [3] | [4] | [5] | [6] | [7] | [10] | Decorin, DCN (gene 1634) | [11] | [8] | [9]

S=C(NC1CCCCC1)NC1CCCCC1
inactive: [2] | [3] | [5] | [6] | [7] | [10] | Decorin, DCN (gene 1634) | [11] | [8] | [9]
active: [4] 27.6 µM

O=Nc1ccc(O)cc1
inactive: [2] | [3] | [4] | [5] | [6] | [7] | [10] | Decorin, DCN (gene 1634) | [11] | [8] | [9]

Nc1ccc(N)c(Cl)c1
active: [12] 12.3 µM | [13] 26.7 µM | [14] 23.4 µM and 22.6 µM | [15] 13.1 µM and 26.5 µM
inactive: [12] | [13] | [16] | [17]

C=CCOc1c(Br)cc(Br)cc1Br
inactive: [4] | [10] | Decorin, DCN (gene 1634) | [8]
active: [2] 26.8 µM | [3] 24.4 µM | [5] 34 µM | [6] 5.88 µM | [7] 26.6 µM | [11] 27.7 µM | [9] 31.2 µM

Nc1ncn([C@@H]2O[C@H](CO)[C@@H](O)[C@H]2O)c(=O)n1
inactive: [18] | [19]
active: [1] 5.45 µM | [18] 2.78 µM

C=CC=CC=CCCCCC
inactive: [3] | [4] | [5] | [6] | [7] | [10] | Decorin, DCN (gene 1634) | [11] | [8] | [9]
active: [2] 7.28 µM

CCCCC(CC)COC(=O)c1ccccc1O (configuration not stated)
inactive: [2] | [3] | [4] | [5] | [6] | [7] | [10] | Decorin, DCN (gene 1634) | [11] | [9]
active: [8] 10 µM

CC(C)C(=O)C(C)C
inactive: [2] | [3] | [4] | [5] | [6] | [7] | [10] | Decorin, DCN (gene 1634) | [11] | [8] | [9]

CCO[Si](C)(OCC)OCC
inactive: [12] | [13] | [14] | [15] | [16] | [17]

c1ccc(-c2ccccn2)nc1
inactive: [3] | [4] | [5] | [6] | [7] | [10] | Decorin, DCN (gene 1634) | [11] | [8] | [9]
active: [2] 27.6 µM

COc1ccc2nc(N)sc2c1
inactive: [2] | [3] | [4] | [5] | [6] | [7] | [10] | Decorin, DCN (gene 1634) | [11] | [8] | [9]
